{
  "source": "PubChem BioAssay AID588774",
  "about": "(The Scripps Research Institute Molecular Screening Center, 2011)",
  "key": {"[1]": {"assay": "competitive ABPP of pPAFAH versus proteome hydrolases – biochemical, gel-based, FP-Rh fluorescence, complex proteome, SAR compounds, selectivity assay for pPAFAH inhibitor project, SAR follow-up (AID 588774);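 for inhibition: 0% = DMSO-only band intensity and 100% = blank gel background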", "settings": "MW 30 kDa, anti-targets inhibited, at 10 µM"}, "MW 30 kDa": {"tested_on": "MW 30 kDa", "assay": "competitive ABPP of pPAFAH versus proteome hydrolases – biochemical, gel-based, FP-Rh fluorescence, complex proteome, SAR compounds, selectivity assay for pPAFAH inhibitor project, SAR follow-up (AID 588774)", "settings": "at 10 µM, stronger effect = higher value"}},
  "note": "Active and inactive are the calls of the source.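 Rule for the calls: active = target enzyme inhibited at least 50% at a set dose, and selective over every off-target enzyme by a set factor; inactive = weaker inhibition or too little selectivity.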",
  "data": [
    {"compound": "Cc1cc(N2CCN(C(=O)Oc3ccc(-n4cccc4)cc3)CC2)c2ccccc2n1", "values": [
      {"measurement": "anti-target count", "setting": "[1]", "value": 0},
      {"measurement": "inhibition", "setting": "MW 30 kDa", "value": "0% (inactive)"}
    ]},
    {"compound": "Cc1cc(N2CCN(C(=O)Oc3ccc(C4CCCC4)cc3)CC2)c2ccccc2n1", "values": [
      {"measurement": "anti-target count", "setting": "[1]", "value": 0},
      {"measurement": "inhibition", "setting": "MW 30 kDa", "value": "0% (inactive)"}
    ]},
    {"compound": "Cc1cc(N2CCN(C(=O)n3ncc(-c4ccc(OC(F)(F)F)cc4)n3)CC2)c2ccccc2n1", "values": [
      {"measurement": "anti-target count", "setting": "[1]", "value": 9},
      {"measurement": "inhibition", "setting": "MW 30 kDa", "value": "100% (inactive)"}
    ]},
    {"compound": "COc1ccc(-c2cnn(C(=O)N3CCN(c4cc(C)nc5ccccc45)CC3)n2)cc1", "values": [
      {"measurement": "anti-target count", "setting": "[1]", "value": 8},
      {"measurement": "inhibition", "setting": "MW 30 kDa", "value": "79% (inactive)"}
    ]},
    {"compound": "O=C(Oc1noc2cc(Cl)ccc12)N1CCCCC1", "values": [
      {"measurement": "anti-target count", "setting": "[1]", "value": 2},
      {"measurement": "inhibition", "setting": "MW 30 kDa", "value": "100% (inactive)"}
    ]},
    {"compound": "Cc1cc(N2CCN(C(=O)Oc3noc4cc(Cl)ccc34)CC2)c2ccccc2n1", "values": [
      {"measurement": "anti-target count", "setting": "[1]", "value": 4},
      {"measurement": "inhibition", "setting": "MW 30 kDa", "value": "0% (inactive)"}
    ]},
    {"compound": "Cc1cc(N2CCN(C(=O)Oc3ccc(-c4ccccc4)cc3)CC2)c2ccccc2n1", "values": [
      {"measurement": "anti-target count", "setting": "[1]", "value": 0},
      {"measurement": "inhibition", "setting": "MW 30 kDa", "value": "0% (inactive)"}
    ]},
    {"compound": "Cc1cc(N2CCN(C(=O)n3ncc(-c4ccc([N+](=O)[O-])cc4)n3)CC2)c2ccccc2n1", "values": [
      {"measurement": "anti-target count", "setting": "[1]", "value": 9},
      {"measurement": "inhibition", "setting": "MW 30 kDa", "value": "91% (inactive)"}
    ]},
    {"compound": "Cc1cc(N2CCN(C(=O)Oc3ccc(-c4ccc(Br)cc4)cc3)CC2)c2ccccc2n1", "values": [
      {"measurement": "anti-target count", "setting": "[1]", "value": 0},
      {"measurement": "inhibition", "setting": "MW 30 kDa", "value": "0% (inactive)"}
    ]},
    {"compound": "Cc1cc(N2CCN(C(=O)Oc3ccc(C4CCCCC4)cc3)CC2)c2ccccc2n1", "values": [
      {"measurement": "anti-target count", "setting": "[1]", "value": 0},
      {"measurement": "inhibition", "setting": "MW 30 kDa", "value": "0% (inactive)"}
    ]},
    {"compound": "O=C(Oc1noc2cc(Cl)ccc12)N1CCOCC1", "values": [
      {"measurement": "anti-target count", "setting": "[1]", "value": 3},
      {"measurement": "inhibition", "setting": "MW 30 kDa", "value": "97% (inactive)"}
    ]},
    {"compound": "Cc1cc(N2CCN(C(=O)n3ncc(-c4ccccc4)n3)CC2)c2ccccc2n1", "values": [
      {"measurement": "anti-target count", "setting": "[1]", "value": 9},
      {"measurement": "inhibition", "setting": "MW 30 kDa", "value": "88% (inactive)"}
    ]},
    {"compound": "Cc1cc(N2CCN(C(=O)n3oc4cc(Cl)ccc4c3=O)CC2)c2ccccc2n1", "values": [
      {"measurement": "anti-target count", "setting": "[1]", "value": 3},
      {"measurement": "inhibition", "setting": "MW 30 kDa", "value": "39% (inactive)"}
    ]}
  ]
}
